BAZ2B inh: inhibitors of human BAZ2B bromodomain. AlphaScreen BAZ2B-H3K14Ac peptide displacement. Potency, µM (titrated, usually from 114 µM), for the others: at the top dose activity change, negative = inhibition, usual class: inhibitors. hit rate 4.4% among 360,000. AID 504333; also: % is scaled to controls: 0 for no effect and ±100 for the full control effect; nearly all actives have a fitted effect of over 60% in size
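Complex of BAZ2B and biotin-H3K14Ac (50 nM apiece) forms over 30 min at RT, then faces library compounds up to 110 uM for another 30 min; AlphaScreen beads added, 20 min dark incubation, luminescence read.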
GLS inhibitor: blocks human kidney-isoform glutaminase activity | Potency, µM (highest dose often 45.5 µM), inactives show top-dose activity change, negative = inhibition, hits mostly inhibitors | O94925 | GLS enzymatic activity, qHTS titration | hit rate 0.21% among 410,000 | AID 624170; also: % is scaled to controls: 0 for no effect and ±100 for the full control effect
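Glutamate formation by hKGA was monitored fluorometrically using coupled glutamate oxidase, HRP and Amplex Red. Substrate was added as 1 mM L-glutamine solution; incubation was 30 min at RT after an initial read.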
HP1b binding inh: blocks HP1-beta chromodomain binding to methylated histone tails. Potency, µM (top dose mostly 114 µM), without a hit: top-dose activity change, negative = inhibition, actives largely listed as inhibitors. hit rate 0.56% among 390,000. AID 540317. AlphaScreen HP1-beta / biotin-H3K9me3 peptide binding; also: nearly all actives have a fitted effect of over 70% in size
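AlphaScreen: HP1-beta (50 nM) preformed 30 min with biotin-H3(1-18)K9me3 peptide (50 nM) in PBS pH 7.4, 0.01% Tween-20. Compound added for 30 min at RT, then streptavidin donor/nickel chelate acceptor beads (10 ug/mL) for 30 min.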
G9a block: inhibitors of human histone lysine methyltransferase G9a | hit rate 8.8% among 350,000 | Q96KQ7 | G9a H3K9 monomethylation, AlphaScreen, 2 h | Potency, µM (series often up to 102 µM), for inactives: at the highest dose activity, negative = inhibition, hits mostly inhibitors | AID 504332; also: % is scaled to controls: 0 for no effect and ±100 for the full control effect; nearly all actives have a fitted effect of over 75% in size
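Compounds were preincubated with 20 nM G9a for 15 min, after which biotinylated H3K9 peptide (500 nM) and SAM (20 uM) started a 2 h room-temperature reaction. Monomethylated product was quantified by antibody-based AlphaScreen chemiluminescence.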
JMJD2A Tudor: blocks the human JMJD2A Tudor domain. O75164. AlphaScreen JMJD2A-Tudor / H3K4me3 peptide binding. Potency, µM (series often up to 114 µM), inactives show at the highest dose activity change, negative = inhibition, most hits filed as inhibitors. hit rate 4.4% among 390,000. AID 504339; also: % is scaled to controls: 0 for no effect and ±100 for the full control effect; nearly all actives have a fitted effect of over 50% in size
The depositor's hits bear a star; [ ] = another dose, or the depositor's remark. Compounds with a hit are over-represented: about 10% of the library has one in this group of screens. Calls follow the shape of the dose curve; as a rule, active = well fitted curve in the direction sought with a large enough effect; inconclusive = small, poorly fitted or top-dose-only effect, or another doubt; inactive = no such curve, though single readings can be large; an effect the other way counts as inactive or inconclusive. Potency is read from the fitted curve at half-maximal effect.

`O=C(O)Cc1ccc(NS(=O)(=O)c2ccccc2Cl)cc1` gave BAZ2B inh inconclusive, GLS inhibitor 20%, HP1b binding inh 20%, G9a block 22µM* and JMJD2A Tudor -4%.
For CCOC(=O)CNC(=O)CSc1nc2nc(C)c(Br)cc2[nH]1 the results were BAZ2B inh 3%, GLS inhibitor 0%, HP1b binding inh 44%, G9a block 35µM* and JMJD2A Tudor -2%.
[N-]=[N+]=CC(=O)CC(c1ccccc1)N1C(=O)c2ccccc2C1=O (stereo not given) was read as BAZ2B inh 32µM*, GLS inhibitor 7%, HP1b binding inh 17%, G9a block inconclusive and JMJD2A Tudor 50µM*.
S=C(Nc1ccc(-c2nc3ccccc3[nH]2)cc1)Nc1cccnc1 was read as BAZ2B inh -27%, GLS inhibitor -9%, HP1b binding inh -36%, G9a block 45µM* and JMJD2A Tudor -34%.
CCCCNC(=O)C1(C)CCN1C(=O)c1csnn1 (stereo not given) was read as GLS inhibitor 1%.
For CCOC(=O)C1CCC(CN(Cc2ccc(Cl)cc2)S(=O)(=O)c2cc(Cl)cc(Cl)c2)CC1 (stereo not given) the results were BAZ2B inh 14%, GLS inhibitor -3%, HP1b binding inh 46%, G9a block 10%[59 µM] and JMJD2A Tudor -6%.
For N#CCCn1c(=S)[nH]c2ccccc21 the results were BAZ2B inh -3%, GLS inhibitor 19%, HP1b binding inh -20%, G9a block 7.1µM* and JMJD2A Tudor -6%[57.1 µM].
Cc1cc(C)c(OCCCCn2cnc3ccccc3c2=O)c(C)c1 was read as BAZ2B inh 18%, GLS inhibitor 2%, HP1b binding inh 56% and JMJD2A Tudor 1%.
For Cc1ccc(C(=O)Nc2ccccc2C(=O)OCc2cc(=O)n3nc(C4CC4)sc3n2)cc1 the results were BAZ2B inh -1%, GLS inhibitor -2%, HP1b binding inh 43%, G9a block 2%[12.7 µM] and JMJD2A Tudor 6%.
Screening O=C(COc1ccccc1)NC(=S)N1CCc2ccccc21 returned BAZ2B inh -35%, GLS inhibitor 12%, HP1b binding inh -5%, G9a block 28µM* and JMJD2A Tudor -25%.
For COc1ccc2[nH]c(C)c(C(=O)CN3CCN(C(=O)c4ccco4)CC3)c2c1 the results were BAZ2B inh 1%, GLS inhibitor -5%, HP1b binding inh 16%, G9a block 50µM* and JMJD2A Tudor -17%.
For Oc1ccc(-c2cn3c(n2)SCC3)cc1O the results were BAZ2B inh inconclusive, GLS inhibitor inconclusive, HP1b binding inh inconclusive, G9a block 1.1µM* and JMJD2A Tudor 11µM*.
COC(=O)/C=c1/s/c(=C(\C#N)C(=O)NCc2ccco2)n(-c2ccccc2)c1=O was read as BAZ2B inh -7%, GLS inhibitor 6%, HP1b binding inh 12%, G9a block 45µM* and JMJD2A Tudor -6%.
`Cc1ccc(CSc2sc(C(=O)c3ccccc3)c(N)c2C#N)cc1` gave BAZ2B inh 19%, GLS inhibitor -3%, HP1b binding inh 81%, G9a block -33%[59 µM] and JMJD2A Tudor 20%.
CN(C)c1ccc(N=Nc2ccccc2C(=O)OCC(=O)N(C)C2CCCCC2)cc1 was read as BAZ2B inh 8.9µM*, GLS inhibitor 0%, HP1b binding inh -24%, G9a block 20µM* and JMJD2A Tudor inconclusive.
Screening O=C(NNC(=S)Nc1ccc(F)cc1)c1cccc([N+](=O)[O-])c1 returned BAZ2B inh -4%, GLS inhibitor 16%, HP1b binding inh -4%, G9a block 45µM* and JMJD2A Tudor -20%.
COC(=O)c1sc2nc(SCc3ccccc3C)n(N)c(=O)c2c1C was read as BAZ2B inh 5%, GLS inhibitor 77%, HP1b binding inh 31%, G9a block 11% and JMJD2A Tudor 9%.
Screening CCCCCNC(=O)c1ccc(NS(=O)(=O)c2ccc3[nH]c(=O)[nH]c3c2)cc1 returned BAZ2B inh -28%, GLS inhibitor 0%, HP1b binding inh 7%, G9a block 32µM* and JMJD2A Tudor inconclusive.
CCc1cccc(NC(=O)CN(c2ccc(C)cc2)S(=O)(=O)c2cccs2)c1 was read as GLS inhibitor 1%, HP1b binding inh 51%, G9a block -2%[59 µM] and JMJD2A Tudor 4%.
Screening Clc1ccc(CNc2ncccn2)cc1 returned BAZ2B inh -17%, GLS inhibitor -21%, HP1b binding inh 27%, G9a block -6% and JMJD2A Tudor 5%.
`C/C(=N/NC(=O)c1ccccc1O)c1ccc(N2C(=O)C3CCCCC3C2=O)cc1` (stereo not given) gave BAZ2B inh -7%, GLS inhibitor -6%, HP1b binding inh 31%, G9a block -1%[59 µM] and JMJD2A Tudor -3%.
`c1ccc(-c2ncnc3ccccc23)cc1` gave GLS inhibitor 7%, HP1b binding inh 29% and JMJD2A Tudor -11%.
`C=CCOc1cccc(C(=O)/C=C2/C(=O)Nc3ccccc32)c1` gave BAZ2B inh inconclusive, GLS inhibitor 21%, HP1b binding inh -5%, G9a block inconclusive and JMJD2A Tudor inconclusive.
O=C(c1ccc(CS(=O)c2ccccc2Cl)o1)N1CCN(c2ccccn2)CC1 (stereo not given) was read as BAZ2B inh -15%, GLS inhibitor 0%, HP1b binding inh 46%, G9a block 89µM* and JMJD2A Tudor -4%.
For CSc1ccccc1NC(=S)N/N=C/c1cccn1Cc1cccc(C)c1 the results were BAZ2B inh 8.9µM*, GLS inhibitor inconclusive, HP1b binding inh -3%, G9a block 25µM* and JMJD2A Tudor -33%.
CC(C)N(C(=O)CSc1ccc(S(=O)(=O)N2CCCCC2)cn1)c1ccccc1 was read as BAZ2B inh -13%, GLS inhibitor 2%, HP1b binding inh 61%, G9a block -3%[2.33 µM] and JMJD2A Tudor -12%.
O=C(c1ccco1)N1CCN(S(=O)(=O)c2ccc(Br)cc2)CC1 was read as BAZ2B inh -1%, GLS inhibitor 0%, HP1b binding inh 42%, G9a block 12% and JMJD2A Tudor 5%.
Screening COc1cc(C2C(C(=O)c3ccc(C)o3)=C(O)C(=O)N2c2cc(C)on2)ccc1OCc1ccccc1 (stereo not given) returned BAZ2B inh -1%, GLS inhibitor 1%, HP1b binding inh 23%, G9a block 45µM* and JMJD2A Tudor 4%.

Bioassay records: PubChem, National Center for Advancing Translational Sciences (NCATS)
